Data published in PubChem BioAssay (NCI).
About 83,000 compounds went through this panel and 20% of them were active in at least one assay; those are over-represented in the sample as a whole.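 Assay: single dose, 48 h. Readout: percent growth (0 = no net growth; negative = cell death). Active: <10.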 The source made the active and inactive calls.

Tests used:
Assay in all cases: NCI-60 one-dose screen, 48 h (100 = growth as untreated, 0 = no growth, -100 = all killed)
Details in all cases: 10 µM unless noted
NCI-H23 lung = tested on: NCI-H23 lung
NCI-H226 lung = tested on: NCI-H226 lung
NCI-H322M lung = tested on: NCI-H322M lung
NCI-H460 lung = tested on: NCI-H460 lung
HOP-92 NSCLC = tested on: HOP-92 NSCLC
NCI-H522 lung = tested on: NCI-H522 lung
A549/ATCC NSCLC = tested on: A549/ATCC NSCLC
786-0 renal = tested on: 786-0 renal
COLO 205 colon = tested on: COLO 205 colon
DU-145 prostate = tested on: DU-145 prostate
K-562 leukemia = tested on: K-562 leukemia
MALME-3M melanoma = tested on: MALME-3M melanoma
MDA-MB-231 breast = tested on: MDA-MB-231 breast
RXF 393 renal = tested on: RXF 393 renal
SF-268 CNS = tested on: SF-268 CNS
SF-295 CNS = tested on: SF-295 CNS
SF-539 CNS = tested on: SF-539 CNS
UACC-257 melanoma = tested on: UACC-257 melanoma
M14 melanoma = tested on: M14 melanoma
HOP-62 NSCLC = tested on: HOP-62 NSCLC

Measured: growth

O=[N+]([O-])c1ccc(P(=O)(O)O)cc1
inactive: NCI-H23 lung 105% | NCI-H226 lung 97.6% | NCI-H322M lung 101% | NCI-H460 lung 103% | HOP-92 NSCLC 85% | NCI-H522 lung 92.3% | A549/ATCC NSCLC 103% | 786-0 renal 96% | COLO 205 colon 103% | DU-145 prostate 110% | K-562 leukemia 108% | MALME-3M melanoma 92.6% | MDA-MB-231 breast 109% | RXF 393 renal 103% | SF-268 CNS 106% | SF-295 CNS 96% | SF-539 CNS 103% | UACC-257 melanoma 111% | M14 melanoma 96.1%

O=C(O)C(Br)CBr (stereo unspecified)
inactive: NCI-H23 lung 99.2% | NCI-H226 lung 103% | HOP-62 NSCLC 101% | NCI-H460 lung 102% | NCI-H522 lung 75.9% | A549/ATCC NSCLC 97.6% | 786-0 renal 96.4% | COLO 205 colon 111% | DU-145 prostate 106% | K-562 leukemia 104% | MDA-MB-231 breast 126% | SF-268 CNS 103% | SF-295 CNS 98.1% | SF-539 CNS 98.5% | UACC-257 melanoma 97.7%

Cc1c2ccncc2c(C)c2c1[nH]c1ccccc12
active: NCI-H23 lung -79.5% | NCI-H226 lung -0.884% | NCI-H322M lung -83.3% | NCI-H460 lung -69.2% | A549/ATCC NSCLC -65.4% | 786-0 renal -95.9% | COLO 205 colon -87.1% | DU-145 prostate -97.8% | K-562 leukemia 3.9% | MALME-3M melanoma -77.8% | MDA-MB-231 breast -68.9% | RXF 393 renal -87.3% | SF-268 CNS -77.1% | SF-295 CNS -84.7% | SF-539 CNS -93.6% | UACC-257 melanoma -62.1% | M14 melanoma -89.9%

C#Cc1cccc(Nc2nc(Cl)nc3cc(NC(=O)CF)ccc23)c1
inactive: NCI-H23 lung 80.2% | NCI-H226 lung 86.6% | HOP-62 NSCLC 70% | NCI-H460 lung 29.4% | HOP-92 NSCLC 91.1% | NCI-H522 lung 28.9% | A549/ATCC NSCLC 55.4% | 786-0 renal 92.9% | COLO 205 colon 41.8% | DU-145 prostate 98.1% | K-562 leukemia 28% | MALME-3M melanoma 70.5% | MDA-MB-231 breast 64.5% | RXF 393 renal 100% | SF-268 CNS 87.8% | SF-295 CNS 71.9% | SF-539 CNS 89.1% | UACC-257 melanoma 88.7% | M14 melanoma 48.3%

COC(=O)C12C3C4C1C1C2C3C41NC(=O)c1csc([C@@H](C[C@H](C(C)C)N(C)C(=O)[C@@H](NC(=O)[C@H]2CCCCN2C)C2CC2)OC(C)=O)n1 (stereo partly specified)
active: HOP-62 NSCLC 4.51% | NCI-H460 lung 7.89% | NCI-H522 lung -21.1% | COLO 205 colon -65.4% | DU-145 prostate 8.04% | K-562 leukemia 8.03% | MDA-MB-231 breast 4.12% | SF-295 CNS 9.2% | SF-539 CNS -24.4% | M14 melanoma 9.39%
inactive: NCI-H23 lung 35.8% | NCI-H226 lung 16.5% | HOP-92 NSCLC 22.6% | A549/ATCC NSCLC 13% | 786-0 renal 22.7% | MALME-3M melanoma 63.9% | RXF 393 renal 19.7% | SF-268 CNS 25.6% | UACC-257 melanoma 56%

Cc1ccc(NC2=N[C@]34CC(=O)CC[C@]3(C)[C@H]3CC[C@]5(C)C(=O)CC[C@H]5[C@@H]3C[C@@H]4S2)c(C)c1
active: 786-0 renal 5.54% | K-562 leukemia 5.33% | SF-539 CNS 8.46%
inactive: NCI-H23 lung 54.2% | NCI-H226 lung 72.8% | HOP-62 NSCLC 45.7% | NCI-H460 lung 45.8% | HOP-92 NSCLC 65.9% | NCI-H522 lung 24.6% | A549/ATCC NSCLC 61.1% | COLO 205 colon 62.4% | DU-145 prostate 25.9% | MALME-3M melanoma 27.3% | MDA-MB-231 breast 26.6% | RXF 393 renal 28.8% | SF-268 CNS 46.9% | SF-295 CNS 63.8% | UACC-257 melanoma 65.6% | M14 melanoma 37.9%

C[C@@]12CCCc3coc(c31)C(=O)c1cc3c(cc12)C(=O)C1=C(NCCS1(=O)=O)C3=O
active: NCI-H23 lung -36.4% | NCI-H226 lung 7.87% | HOP-62 NSCLC -9.65% | NCI-H460 lung 0.0882% | HOP-92 NSCLC -30.6% | NCI-H522 lung -55.6% | A549/ATCC NSCLC -10.7% | 786-0 renal 6.38% | COLO 205 colon -78.1% | DU-145 prostate -91.8% | K-562 leukemia -38.6% | MALME-3M melanoma -98.2% | MDA-MB-231 breast -23.7% | RXF 393 renal 6.73% | SF-268 CNS -1.36% | SF-295 CNS 2.57% | SF-539 CNS -63.4% | UACC-257 melanoma -94.2% | M14 melanoma -80.9%

O=C/C=C/c1ccco1
inactive: NCI-H23 lung 101% | NCI-H226 lung 107% | HOP-62 NSCLC 94.7% | NCI-H460 lung 111% | HOP-92 NSCLC 94.3% | NCI-H522 lung 92% | A549/ATCC NSCLC 85.6% | 786-0 renal 100% | COLO 205 colon 115% | DU-145 prostate 108% | K-562 leukemia 88.8% | MALME-3M melanoma 98.8% | MDA-MB-231 breast 99.4% | RXF 393 renal 119% | SF-268 CNS 102% | SF-295 CNS 99.9% | SF-539 CNS 100% | M14 melanoma 102%

CN1[C@@H](CC(=O)c2ccccc2)CCC[C@H]1CC(=O)c1ccccc1
inactive: NCI-H23 lung 97.2% | NCI-H226 lung 96.7% | HOP-62 NSCLC 110% | NCI-H460 lung 115% | HOP-92 NSCLC 111% | NCI-H522 lung 86.9% | A549/ATCC NSCLC 93.8% | 786-0 renal 108% | COLO 205 colon 114% | DU-145 prostate 108% | K-562 leukemia 102% | MDA-MB-231 breast 111% | RXF 393 renal 119% | SF-268 CNS 102% | SF-295 CNS 97.2% | SF-539 CNS 111% | UACC-257 melanoma 98.1% | M14 melanoma 104%

N#CCCc1ccccc1
inactive: NCI-H23 lung 104% | NCI-H226 lung 95.4% | NCI-H322M lung 105% | NCI-H460 lung 112% | NCI-H522 lung 95.3% | 786-0 renal 106% | COLO 205 colon 109% | DU-145 prostate 119% | K-562 leukemia 108% | MALME-3M melanoma 113% | MDA-MB-231 breast 107% | RXF 393 renal 114% | SF-268 CNS 106% | SF-295 CNS 108% | SF-539 CNS 96.2% | UACC-257 melanoma 95% | M14 melanoma 106%

O=[N+]([O-])c1ccc(CI)cc1
inactive: NCI-H23 lung 101% | NCI-H226 lung 94.6% | NCI-H322M lung 106% | NCI-H460 lung 101% | A549/ATCC NSCLC 101% | 786-0 renal 94% | COLO 205 colon 88.8% | DU-145 prostate 105% | K-562 leukemia 12.3% | MALME-3M melanoma 85.6% | MDA-MB-231 breast 102% | SF-268 CNS 84% | SF-295 CNS 110% | SF-539 CNS 56.9% | UACC-257 melanoma 80.9% | M14 melanoma 71.6%

CC[PH+](CC)CC.O=COC1OC([S-])C(OC=O)C(OC=O)C1OC=O.[Au+] (stereo unspecified)
active: NCI-H23 lung -57.3% | NCI-H226 lung -66.7% | HOP-62 NSCLC -83.1% | NCI-H460 lung -59% | HOP-92 NSCLC -86.8% | A549/ATCC NSCLC -76.6% | 786-0 renal -83.4% | COLO 205 colon -84.9% | DU-145 prostate -43.7% | K-562 leukemia -6.71% | MALME-3M melanoma -92.1% | MDA-MB-231 breast -76.3% | RXF 393 renal -91% | SF-268 CNS -78.5% | SF-295 CNS -16.3% | SF-539 CNS -99.2% | UACC-257 melanoma -83.6% | M14 melanoma -63.1%

CC(Oc1ccc(-c2ccccc2)cc1)C(=O)O (stereo unspecified)
inactive: NCI-H23 lung 106% | NCI-H226 lung 95.5% | NCI-H322M lung 102% | NCI-H460 lung 103% | A549/ATCC NSCLC 96.5% | 786-0 renal 101% | COLO 205 colon 102% | DU-145 prostate 113% | K-562 leukemia 112% | MDA-MB-231 breast 108% | SF-268 CNS 105% | SF-295 CNS 102% | SF-539 CNS 99.6% | UACC-257 melanoma 99.2%

COc1ccc(N)cc1OC
inactive: NCI-H23 lung 105% | NCI-H226 lung 107% | HOP-62 NSCLC 104% | NCI-H460 lung 119% | HOP-92 NSCLC 91.2% | A549/ATCC NSCLC 105% | 786-0 renal 102% | COLO 205 colon 109% | K-562 leukemia 129% | MALME-3M melanoma 129% | MDA-MB-231 breast 87.1% | RXF 393 renal 125% | SF-268 CNS 106% | SF-295 CNS 93.9% | SF-539 CNS 110% | UACC-257 melanoma 107% | M14 melanoma 109%

CC1OC(=O)C(C(C)C)NC(=O)C(C(C)C)OC(=O)C(C(C)C)NC(=O)C(C)OC(=O)C(C(C)C)NC(=O)C(C(C)C)OC(=O)C(C(C)C)NC(=O)C(C)OC(=O)C(C(C)C)NC(=O)C(C(C)C)OC(=O)C(C(C)C)NC1=O (stereo unspecified)
active: NCI-H23 lung -2.18% | NCI-H226 lung 0.0533% | HOP-62 NSCLC -50% | NCI-H460 lung -11.9% | HOP-92 NSCLC -38.8% | NCI-H522 lung -21.2% | A549/ATCC NSCLC -41.2% | 786-0 renal -6.45% | COLO 205 colon -81% | DU-145 prostate -60.2% | K-562 leukemia -38.2% | MALME-3M melanoma 9.37% | MDA-MB-231 breast -67.9% | RXF 393 renal -63.1% | SF-268 CNS 5.42% | SF-295 CNS -27.1% | SF-539 CNS -91.4% | UACC-257 melanoma -53.5%

COC12CC3(C)C(C4=CC(=O)OC4)CCC3(O)C3CCC4=CC(=O)CCC4(CO1)C32 (stereo unspecified)
inactive: NCI-H23 lung 99% | NCI-H226 lung 101% | NCI-H322M lung 83% | NCI-H460 lung 113% | HOP-92 NSCLC 76.8% | A549/ATCC NSCLC 98.8% | 786-0 renal 94.5% | COLO 205 colon 116% | DU-145 prostate 117% | K-562 leukemia 106% | MALME-3M melanoma 77.1% | MDA-MB-231 breast 110% | RXF 393 renal 112% | SF-268 CNS 109% | SF-295 CNS 90.6% | SF-539 CNS 111% | UACC-257 melanoma 100% | M14 melanoma 92.6%
